Source: PubChem BioAssay (National Center for Advancing Translational Sciences (NCATS))
HT1080-NT tox – kills 2HG-producing HT-1080-NT fibrosarcoma cells | 360,000 compounds, 1.6% hits | HT-1080-NT fibrosarcoma viability, CellTiter-Glo ATP luminescence, 48 h | AID 686970 | Potency, µM (highest dose often 46.1 µM), for the others: top-dose activity, negative = less viability, hits mostly cytotoxic;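 further: NT is the 2HG producing partner of a matched IDH1 knockdown line; 0% = DMSO-treated cells and -100% = media-only wells without cells; nearly all actives have a fitted effect of over 55% in size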
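HT-1080-NT; 750 cells/well; 5% FBS RPMI; 48 h compound, 37 degrees C; CellTiter-Glo luminescence; curve fitting and curve-class assignment.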
TGFb inhibitor – blocks TGF-b signaling | HepG2 CAGA-GFP TGF-b/SMAD3 reporter, GFP fluorescence, 18 h; TGF-beta stimulated, 500 pg/mL final | Potency, µM (top dose mostly 46.1 µM), for the others: top-dose activity, negative = inhibition, most hits filed as inhibitors | 410,000 compounds, 1.2% hits | AID 588855; further: on the % scale 0 is the no-effect control and ±100 the full control effect; nearly all actives have a fitted effect of over 65% in size
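TGF-beta reporter screen: HEPG2 CAGA-GFP, 1% FBS, 500 pg/mL TGF-beta final, 18 h; per-cell GFP summed per well; curves fitted and categorized by class.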
HT1080 IDH1KD tx – kills HT-1080 cells with IDH1 knockdown | HT-1080 IDH1 knockdown viability, ATP luminescence, 48 h | Potency, µM (top dose mostly 46.1 µM), for inactives: at the top dose activity, negative = toxicity, usual class: cytotoxic | 360,000 compounds, 2% hits | AID 686971;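 further: 0% = DMSO wells and -100% = cell-free medium wells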
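Luminescent ATP read-out (CellTiter-Glo, 10 min at room temperature) after 48 h compound exposure at 37 °C gave viability of IDH1-knockdown HT-1080 cells. Activity was normalised to DMSO and cell-free wells, then fitted as concentration-response curves.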
ATXN2 expr inh – inhibitors of ATXN2 expression; HEK-293 ATXN2-luciferase reporter, luminescence, 24 h; Potency, µM (doses to about 57 µM), for the others: at the top dose activity change, negative = inhibition, most hits filed as inhibitors; 360,000 compounds, 0.72% hits; AID 1745845; further: on the % scale 0 is the no-effect control and ±100 the full control effect; nearly all actives have a fitted effect of over 55% in size
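qHTS (up to 57 uM final) was run with 24 h compound exposure of reporter cells at 37 °C. Each well was multiplexed: SteadyGlo luminescence measured ATXN2-luciferase expression after a fluorogenic Gly-Phe-AFC viability readout (25 uM final).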
HepG2 tox – kills HepG2 cells in TGF-b inhibitor counter-screen | HepG2 CAGA-GFP viability, ATP luminescence, 18 h | Potency, µM (titrated, usually from 46.1 µM), inactives show at the highest dose activity change, negative = cytotoxicity, actives largely listed as cytotoxic | 410,000 compounds, 0.76% hits
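CellTiter-Glo luminescence gave cytotoxicity after 18 hours at 37 degrees C. The cells were HepG2 CAGA-GFP in 1% FBS DMEM, stimulated with 500 pg/mL TGF-beta after compound addition. %Activity was normalised to no-cell wells (complete cell-killing) and DMSO (no toxicity), and curves were fitted and classified.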
ATXN viability – viability counter-screen for ATXN expression inhibitors | 400,000 compounds, 0.49% hits | Potency, µM (titrated, usually from 56.7 µM), hits mostly cytotoxic | S2 cells (HEK-293 line with an ATXN2-luciferase reporter) viability, CellTiter-Fluor protease fluorescence, 24 h; further: nearly all actives have a fitted effect of over 40% in size
* = called active by the depositor. In the library only some 3.9% were active in any assay of this set; here they are far more common. The call rests on the fitted dose curve; in most records, active means well fitted curve in the direction sought with a large enough effect; inconclusive means small, poorly fitted or top-dose-only effect, or another doubt; inactive means no such curve, though single readings can be large; an effect the other way counts as inactive or inconclusive. Potency means the concentration at half of the fitted maximal effect.

Screening Oc1ccc(Cl)cc1Nc1nc2ccccc2n2cnnc12 returned TGFb inhibitor -23%, ATXN2 expr inh 11%, HepG2 tox -2% and ATXN viability inactive.
`COc1ccccc1-c1noc(-c2ccc(NCc3cccnc3)c([N+](=O)[O-])c2)n1` gave TGFb inhibitor -22%, ATXN2 expr inh 2%, HepG2 tox -16% and ATXN viability inactive.
`Cc1cc(-n2c(SCc3ccccc3F)nc3[nH]ncc3c2=O)ccc1Cl` gave TGFb inhibitor inconclusive and HepG2 tox -108%.
`CCc1ccccc1NC(=O)Cn1c(=O)n(CCCCCC(=O)NCc2ccc(C)cc2)c(=O)c2sccc21` gave TGFb inhibitor 6%, ATXN2 expr inh -4%, HepG2 tox 9% and ATXN viability inactive.
CCn1cc(CN2CCN(CCC(C)C)C(CCO)C2)c2ccccc21 (configuration not stated) was read as HT1080-NT tox -3%, TGFb inhibitor -16%, HT1080 IDH1KD tx -1%, HepG2 tox 11µM* and ATXN viability inactive.
For Cc1ccnc(NC(=O)c2ccc(S(=O)(=O)N3CCCCCC3)cc2)c1 the results were HT1080-NT tox -3%, TGFb inhibitor -23%, HT1080 IDH1KD tx -18%, ATXN2 expr inh 33%, HepG2 tox 2.2µM* and ATXN viability inactive.
Cc1ccc(Cn2c(=O)n(Cc3ccco3)c(=O)c3oc4ccccc4c32)cc1 was read as TGFb inhibitor -32%, ATXN2 expr inh 1%, HepG2 tox -14% and ATXN viability inactive.
`CCc1ccc(CNc2ccc(O)cc2)cc1` gave HT1080-NT tox inconclusive, TGFb inhibitor 8.9µM*, HT1080 IDH1KD tx inconclusive, ATXN2 expr inh -12%, HepG2 tox 13µM* and ATXN viability inactive.
`CCc1ccc(C(=O)C[N+]2(C)CCOCC2)cc1` gave TGFb inhibitor 15% and HepG2 tox -18%.
For CCc1ccc(-n2nc(CO)c(C(=O)NCCCCc3ccccc3)n2)cc1 the results were TGFb inhibitor inconclusive and HepG2 tox -20%.
Screening Cc1cccc(C)c1NC(=O)CSc1nc2ccccc2c2nc(CCc3c(C)n[nH]c3C)nn12 returned TGFb inhibitor 8%, ATXN2 expr inh -10%, HepG2 tox -3% and ATXN viability inconclusive.
CCCCCn1c2c(c(=N)c3ccccc31)CCC2 was read as HT1080-NT tox inconclusive, TGFb inhibitor inconclusive, HT1080 IDH1KD tx 2.9µM*, ATXN2 expr inh inconclusive, HepG2 tox -51% and ATXN viability inactive.
Screening Cc1cccc(N2CCN(C(=S)Nc3ccc4nc(N5CCN(C)CC5)cc(C)c4c3)CC2C)c1 (configuration not stated) returned HT1080-NT tox -11%, TGFb inhibitor inconclusive, HT1080 IDH1KD tx -3% and HepG2 tox 10µM*.
For O=S(=O)(Nc1ccc(Cl)cc1)c1cccc(S(=O)(=O)c2ccc(Cl)c(Cl)c2)c1 the results were TGFb inhibitor 14µM*, ATXN2 expr inh inconclusive, HepG2 tox -78% and ATXN viability inconclusive.
For Cc1ccc(CNC(=O)Cc2ccc(-n3cccc3)cc2)cc1 the results were HT1080-NT tox inconclusive, TGFb inhibitor -22%, HT1080 IDH1KD tx 4.6µM*, ATXN2 expr inh 3%, HepG2 tox -4% and ATXN viability inactive.
`COc1cccc(C2=NOC(C(=O)NCc3ccc(F)cc3)C2)c1` (configuration not stated) gave HT1080-NT tox -24%, TGFb inhibitor -47%, HT1080 IDH1KD tx inconclusive, ATXN2 expr inh -9%, HepG2 tox -16% and ATXN viability inactive.
For CCc1c(C)sc2c1CCN(Cc1ccc(F)cc1)C2c1ccccc1 (configuration not stated) the results were TGFb inhibitor -16%, ATXN2 expr inh inconclusive, HepG2 tox -13% and ATXN viability inconclusive.
Screening O=C(NC(c1ccccc1)c1ccc2ccccc2n1)C1CCN(Cc2ccc(Cl)c(Cl)c2)CC1 (configuration not stated) returned HT1080-NT tox inconclusive, TGFb inhibitor inconclusive, HT1080 IDH1KD tx inconclusive, ATXN2 expr inh inconclusive, HepG2 tox -29% and ATXN viability inactive.
`Cc1cccc2c(=O)cc(CSc3ccccc3NC(=O)c3cccc(Cl)c3)[nH]c12` gave TGFb inhibitor -32%, ATXN2 expr inh -8%, HepG2 tox -28% and ATXN viability 32µM*.
For COc1ccc(Cn2ccn(Cc3cccc(Cl)c3)c(=O)c2=O)cc1 the results were TGFb inhibitor -7% and HepG2 tox -1%.
For O=C(COc1cccc(Br)c1)Nc1ccc(Cl)c(S(=O)(=O)N2CCOCC2)c1 the results were HT1080-NT tox 16µM*, TGFb inhibitor -19%, HT1080 IDH1KD tx -10%, ATXN2 expr inh inconclusive, HepG2 tox -2% and ATXN viability inconclusive.
Screening CCOc1ccc(-n2c(-c3ccc(OC)cc3)c[n+]3c2CCCCC3)cc1 returned HT1080-NT tox inconclusive, TGFb inhibitor inconclusive, HT1080 IDH1KD tx 3.7µM*, HepG2 tox -2% and ATXN viability inactive.
O=C(CSC(=S)N1CCCC1)c1cc(Br)cc(Br)c1O was read as HT1080-NT tox 16µM*, TGFb inhibitor inconclusive, HT1080 IDH1KD tx -15%, ATXN2 expr inh inconclusive, HepG2 tox -22% and ATXN viability inactive.
`Nc1ccc2cccnc2c1` gave TGFb inhibitor -2% and HepG2 tox -16%.
For CCCN1CNc2c(c(=O)[nH]c(=O)n2CCc2ccc(OC)c(OC)c2)C1 the results were HT1080-NT tox 11% and HT1080 IDH1KD tx 26%.
Screening O=C1C=CC(=O)N1c1ccc(O)cc1 returned HT1080-NT tox -2%, TGFb inhibitor inconclusive, HT1080 IDH1KD tx -7%, HepG2 tox 7.9µM* and ATXN viability inactive.
